Data as given in PubChem BioAssay (NCI).
About 79,000 compounds went through this panel and 15% of them were active in at least one assay; those are over-represented in the sample as a whole. A number with no mark means an inactive call. Activity calls are given as the source filed them. No stated cut-off is given here; in the data, active means growth inhibition above about 70%; inactive means the rest.

Columns and labels:
[1] = NCI Yeast Anticancer Drug Screen. Data for the rad50 strain (AID 155);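 further: 0% = growth of vehicle-only cultures of the same strain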; conditions: S. cerevisiae rad50 strain growth inhibition; at 50.0 µM; hits give high values
Method in brief: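 Genetically altered yeast (DNA repair pathway); compound treatment; growth inhibition vs vehicle ctrl.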

[2] = NCI Yeast Anticancer Drug Screen. Data for the mec2-1 strain (AID 157); conditions: S. cerevisiae mec2-1 strain, at 50.0 µM, hits give high values
Method in brief: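 Mutant yeast (mec2-1) grown with compound; growth inhibition relative to vehicle control reported.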

[3] = NCI Yeast Anticancer Drug Screen. Data for the sgs1 mgt1 strain (AID 161);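 further: 0% = growth of cultures given vehicle only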; conditions: S. cerevisiae sgs1 mgt1 strain, at 50.0 µM, hits give high values
Method in brief: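 This yeast growth screen uses a strain with defined DNA-repair lesions; compound-treated growth is compared with vehicle-treated growth.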

[4] = NCI Yeast Anticancer Drug Screen. Data for the cln2 rad14 strain (AID 165);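 further: 0% = growth equal to vehicle treated cultures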; conditions: S. cerevisiae cln2 rad14 strain, at 50.0 µM, hits give high values
Method in brief: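 Readout is yeast growth inhibition versus vehicle-treated controls, using a strain with cln2 and rad14 alterations exposed to compound.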

[5] = NCI Yeast Anticancer Drug Screen. Data for the bub3 strain (AID 167); conditions: S. cerevisiae bub3 mutant strain, at 50.0 µM, hits give high values
Method in brief: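 Yeast carrying a defined mutation is treated with each compound, and growth is compared with that of vehicle-exposed cells to give inhibition.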

[6] = NCI Yeast Anticancer Drug Screen. Data for the mlh1 rad18 strain (AID 175); conditions: S. cerevisiae mlh1 rad18 strain growth inhibition; at 50.0 µM; hits give high values
Method in brief: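 Genetically defined yeast (DNA repair-deficient) exposed to compounds; growth inhibition determined relative to vehicle.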

Structure (SMILES) | growth inhibition [1] | growth inhibition [2] | growth inhibition [3] | growth inhibition [4] | growth inhibition [5] | growth inhibition [6]
CCCC(=O)c1ccc(C)cc1 | -1.2% | -18.8% | -4.2% | 13.5% | 8.65% | 2.65%
CC(=O)C1(C)OC(c2ccccc2)=NC1=S (stereo not given) | 7.4% | 14.3% | 7.55% | 14.9% | -5.1% | 9.35%
OC(CNC1CC2CCC1C2)COc1cccc2ccccc12 (stereo not given) | 68.4% | 42.9% | 76.5% (active) | 52.4% | 51% | 82.4% (active)
CCCCCCC(CC)C(N)=O (stereo not given) | 9.1% | 7.8% | -4.1% | -7.8% | -8.15% | -7.6%
CN(C)CCNC(=O)c1cccc2c1Oc1cccc([N+](=O)[O-])c1O2 | -12.7% | -14.1% | -9.85% | 14.4% | -12.1% | -34.3%
O/N=C1\C(=C\c2ccc3c(c2)OCCO3)CCCC1C(NO)c1ccc2c(c1)OCCO2 (stereo not given) | 13.1% | 16.7% | 29.9% | 2.8% | 16.9% | 6.15%
O=C1NC(=O)C2(CCCC2=Nc2ccc(Br)cc2)C2C=CN(Cc3ccccc3)C=C12 (stereo not given) | 0.25% | -4.25% | 6.3% | 2.4% | 3.65% | 35.2%
C/C(=N\NC(=S)N(C)C)c1nc2ncccc2[nH]1 | -44.1% | -24.1% | -64.8% | -1.5% | 18.7% | -19.1%
Cc1ccc(S(=O)C(C)C(Cl)c2ccccc2)cc1 (stereo not given) | -3.6% | 0.2% | 5.6% | 16.9% | 11.7% | 6.9%
Nc1ccc2ccccc2c1N=Nc1ccc(/C=C/c2ccc(N=Nc3c(N)ccc4ccccc34)cc2S(=O)(=O)O)c(S(=O)(=O)O)c1 | 23.4% | 18.2% | 62% | 7.1% | 31.9% | 53.4%
O=C(O)c1cc(-c2ccccc2Cl)nc2ccccc12 | 10.7% | -6.55% | -8.3% | -10.7% | 19.8% | 0.45%
COc1ccc(/C(Cl)=C/c2cc(OC)ccc2OC)cc1 | -5.1% | -10.7% | -26.9% | -0.25% | -30.2% | -9.05%
C=CCC12CC(COc3ccccc3C(N)=O)OC1=Nc1ccccc1NC2=O (stereo not given) | 0.55% | 0.25% | -27.6% | -1.8% | 0.8% | -5.05%
O=[N+]([O-])c1cccc(/C=N\O)c1 | -17.8% | -8.45% | -9.9% | -7.45% | -1.2% | -8.4%
O=S(O)OS(=O)O | -5.95% | -19.4% | -15.6% | -0.4% | 18.9% | -13.3%
Cc1cncc(NS(=O)(=O)c2ccc(N)cc2)n1 | 0.7% | 8.7% | -5.45% | -13.9% | 10% | 6.9%
CC(C)OC(=O)Nc1cccc(C(=O)O)c1 | -6.55% | -6.55% | -2.8% | -14.5% | -16.4% | -0.85%
O=C(CC(=O)C(F)(F)F)c1ccc2c(c1)Cc1ccccc1-2 | -10.2% | 28.9% | 3.75% | 14.9% | -2.7% | 23.6%
Cc1ccc(S(=O)CC(CF)OCn2cc(C)c(=O)[nH]c2=O)cc1 (stereo not given) | 1.6% | 6.65% | -42.6% | 10.2% | -16.1% | -53%
O=C(O)[C@@H]1OCCOCCO[C@@H](C(=O)O)[C@H](C(=O)O)OCCOCCO[C@H]1C(=O)O | 14.7% | 0.05% | -8.05% | 14.4% | 2.25% | -6.4%

Structure (SMILES) | growth inhibition [1] | growth inhibition [2] | growth inhibition [3] | growth inhibition [4] | growth inhibition [5] | growth inhibition [6]
COC(=O)C1=C(C)N(NC(=O)c2cccc(Cl)c2)C(C)(O)C12CCOC2=O (stereo not given) | 37.6% | -21.6% | 4.15% | 6.65% | 0.6% | 38.1%
CCOC(=O)/C(=C\n1c(=S)[nH]c2cc(C)ccc21)C(=O)c1ccccc1 | -41.2% | -60.5% | -18.8% | 10.8% | -14.2% | -13.5%
CNC(=O)OCCCCCCCCCCOC(=O)NC | 2.8% | -0.1% | 6.2% | -23.7% | -17.9% | 4.65%
NC(=O)CCC1CCCCN1 (stereo not given) | 27.2% | 18.8% | 6.5% | 5.7% | 1.85% | 2.2%
Fc1ccc(-c2cc(-c3cccs3)cc(-c3ccccc3)n2)cc1 | 8.6% | -9.45% | 21.2% | 8.55% | 20.8% | 11.1%
NNC(=S)N/N=C(/C(=O)Nc1cc(Cl)ccc1Cl)C1C(=O)Nc2ccccc2S1=O (stereo not given) | -21.8% | -32.6% | -5.1% | -28.6% | -6.6% | -0.35%
N#CCCC(=O)c1ccccc1 | -1.5% | -19.1% | -1.15% | -2.65% | 5.15% | 16.9%
CCOC(=O)/C(I)=C/c1cc(OC)c(OC)c(OC)c1 | -2.2% | 15.5% | 4.6% | 13.9% | 28.2% | 19.9%
CC[C@]12C=CCN3CCC4(c5cc([C@@]6(C(=O)OC)CC7CN(CCc8c6[nH]c6ccccc86)C[C@@H]6CCC[C@H]76)c(OC)cc5N(C)C4[C@](O)(C(=O)OC)C1OC(C)=O)C32 (stereo not given in full) | -9.2% | 3.8% | -30.6% | -22.1% | -45% | 9.3%
O=C1C2=Nc3ccccc3C(O)N2c2ccccc21 (stereo not given) | 12.8% | 22.4% | 12% | 47.4% | 17.3% | 8.75%
CCN(CC)C(=O)Sc1ccc(SC(=O)N(CC)CC)cc1 | -5% | 12.6% | -2.05% | -5.65% | -3.3% | -6.4%
O=C(CC(=O)N(C(=O)c1ccccc1)c1ccc(Cl)cc1)N/N=C\c1cc(N=Nc2ccccc2Cl)ccc1O | -13.8% | -10.1% | 14.8% | 15.2% | -21.4% | 9.1%
c1ccc2c(SCN3CCOCC3)cccc2c1 (tested in a mixture with another compound) | 35% | 21.6% | 39% | 40.9% | 21.8% | 29.8%
COC(=O)C1(C2(C(=O)OC)NC(C)=C(c3ccccc3)C(=O)O2)NC(C)=C(c2ccccc2)C(=O)O1 (stereo not given) | 15.2% | -7.3% | -6.95% | 8.3% | -5.15% | 15%
CCOc1ccc(/C=C/c2ccc(OCC)cc2)cc1 | -4.65% | -16.4% | -8.9% | -1.5% | 8.55% | -24.3%
CCOC(=O)c1ccc(NC(=O)Nc2cc(Cl)ccc2OC)cc1 | 4% | 46.1% | 21% | -2.9% | 34% | 19.7%
CCn1c(=O)ccc2ccc(N(CCO)CCO)nc21 | -19.9% | 8.3% | -0.15% | -3.6% | -9% | 10.1%
CCOC(=O)c1cc(NC(C)=O)cn1C | 4.4% | 8.8% | -1.15% | -11% | 6.45% | 16.4%
OCC1OC(c2scc3c(=S)nc[nH]c23)C(O)C1O (stereo not given) | -5.9% | -13.7% | -9.45% | 19.6% | 12.6% | -11.2%
Nc1ccc(-c2ccccc2)cc1[N+](=O)[O-] | 33.2% | -8.85% | 16.1% | -23.2% | 21.1% | 8.8%
